Reference: PubChem BioAssay AID1159580 (chemical genetic matrix, 2015)
“And” between values parts separate entries of the source, which are not always exact repeats. Equal values may be shown once. The whole screen tested about 5,500 compounds, of which about 2,000 (36%) were called active. Inconclusive results (about 18%) are left out. No stated cut-off is given here; in the data, active means normalized growth mostly below about 0.91 (no sharp cut-off); inconclusive means no clear call, values can overlap the other calls; inactive means mostly above about 0.92. The list shows a part of the results.

Experiment: chemical genetic growth profiling, strain panel (AID 1159580);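 further: tested at 20 µM; growth read once vehicle control cultures reached saturation at 30 °C; 1 = growth at the plate median or of vehicle wells; lower values mean less growth of the strain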
Conditions: S. cerevisiae deletion strains, growth OD
[1] = locus YAL040C, strain CLN3, hits give low values
[2] = locus YCL061C, strain MRC1 (second series), hits give low values
[3] = locus YDR150W, strain NUM1, hits give low values
[4] = locus YDR363W, strain ESC2, hits give low values
[5] = locus YER002W, strain NOP16, hits give low values
[6] = locus YJR075W, strain HOC1, hits give low values
[7] = locus YNL153C, strain GIM3, hits give low values
[8] = locus YNL175C, strain NOP13, hits give low values
[9] = locus YNL197C, strain WHI3, hits give low values
[10] = locus YNL224C, strain SQS1, hits give low values
[11] = locus YNL322C, strain KRE1, hits give low values
[12] = locus YOR083W, strain WHI5 (second series), hits give low values
[13] = locus YPL055C, strain LGE1, hits give low values
[14] = locus YPL241C, strain CIN2, hits give low values

Measured: normalized growth

CCCCCCCCCCCCCCCC(=O)OC(CC(=O)O)C[N+](C)(C)C (stereo unspecified)
inactive: [1] 1.07 | [14] 0.976
active: [2] 0.492 | [3] 0.56 | [4] 0.784 | [5] 0.424 | locus YGR229C, strain SMI1, hits give low values 0.0686 | [6] 0.724 | locus YMR263W, strain SAP30, hits give low values 0.584 | [7] 0.0876 | [8] 0.0754 | [9] 0.0681 | [10] 0.0761 | [11] 0.354 | [12] 0.0749 | [13] 0.383

CC(=O)OC(C)C[N+](C)(C)C (stereo unspecified)
inactive: locus YAL013W, strain DEP1, hits give low values 1.02 and 1 | locus YAL021C, strain ccr4, hits give low values 1 | locus YAL026C, strain drs2, hits give low values 1 | locus YAL030W, strain snc1, hits give low values 1 | [1] 0.999 | locus YBL061C, strain skt5, hits give low values 1.01 | locus YBR009C, strain hhf1, hits give low values 1 | locus YBR021W, strain FUR4, hits give low values 1.03 | locus YBR023C, strain chs3, hits give low values 1 | locus YBR171W, strain sec66, hits give low values 0.994 | locus YBR229C, strain ROT2, hits give low values 1.01 | locus YBR231C, strain swc5, hits give low values 0.991 | locus YBR279W, strain paf1, hits give low values 1 | locus YCL011C, strain gbp2, hits give low values 1.01 | locus YCL016C, strain dcc1, hits give low values 1.01 | locus YCL029C, strain bik1, hits give low values 1.01 | [2] 1 | locus YCL069W, strain vba3, hits give low values 1 | locus YCR088W, strain abp1, hits give low values 1.01 | locus YDL005C, strain med2, hits give low values 1.02 | locus YDL035C, strain GPR1, hits give low values 1.03 | locus YDL040C, strain nat1, hits give low values 1 | locus YDL074C, strain BRE1, hits give low values 1.01 | locus YDL101C, strain DUN1, hits give low values 1 | locus YDL134C, strain PPH21, hits give low values 1.02 | locus YDL185W, strain tfp1, hits give low values 1.02 | locus YDL192W, strain arf1, hits give low values 1.02 | locus YDR001C, strain nth1, hits give low values 0.993 | locus YDR069C, strain doa4, hits give low values 0.988 | locus YDR101C, strain arx1, hits give low values 0.996 | locus YDR137W, strain rgp1, hits give low values 0.99 | [3] 1.02 and 0.997 | locus YDR159W, strain sac3, hits give low values 1 | locus YDR162C, strain NBP2, hits give low values 1.05 | locus YDR195W, strain ref2 0.982 | locus YDR297W, strain sur2, hits give low values 1 | locus YDR318W, strain mcm21, hits give low values 1.01 | locus YDR334W, strain swr1, hits give low values 0.997 | locus YDR335W, strain msn5, hits give low values 0.998 | [4] 0.965 | locus YDR388W, hits give low values 1.02 | locus YDR392W, strain spt3, hits give low values 1 | locus YDR502C, strain sam2, hits give low values 1.01 | locus YEL003W, strain gim4, hits give low values 1.01 | locus YEL037C, strain rad23, hits give low values 1 | locus YEL061C, strain CIN8 (second series), hits give low values 0.995 | locus YEL061C, strain CIN8, hits give low values 1.01 | [5] 0.981 | locus YER015W, strain faa2, hits give low values 0.988 | locus YER016W, strain bim1, hits give low values 0.994 | locus YER110C, hits give low values 1.02 | locus YER111C, strain swi4, hits give low values 1.01 | locus YER155C, strain BEM2 (second series), hits give low values 0.992 | locus YER155C, strain BEM2, hits give low values 1.01 | locus YER167W, strain BCK2, hits give low values 1.02 | locus YFR010W, strain ubp6, hits give low values 0.989 | locus YGL078C, strain dbp3, hits give low values 1.02 | locus YGL086W, strain mad1, hits give low values 1 | locus YGL167C, strain pmr1, hits give low values 1.01 | locus YGL173C, strain kem1, hits give low values 1 | locus YGL227W, strain vid30, hits give low values 0.986 | locus YGL240W, strain doc1, hits give low values 0.985 | locus YGL248W, strain PDE1, hits give low values 0.99 | locus YGL253W, strain hxk2, hits give low values 1 | locus YGR135W, strain pre9, hits give low values 1.06 | locus YGR252W, strain gcn5, hits give low values 1.04 | locus YHR013C, strain ard1, hits give low values 1.02 | locus YHR027C, strain rpn1, hits give low values 1 | locus YHR030C, strain SLT2, hits give low values 1.01 and 1.02 | locus YHR079C, strain IRE1 (second series), hits give low values 1.01 | locus YHR079C, strain IRE1, hits give low values 1 | locus YHR094C, strain hxt1, hits give low values 1.02 | locus YHR129C, strain ARP1, hits give low values 1 | locus YHR142W, strain chs7, hits give low values 1.01 | locus YHR200W, strain rpn10, hits give low values 1.02 | locus YIL066C, strain RNR3, hits give low values 1.02 | locus YIL073C, strain SPO22, hits give low values 1.13 | locus YIL125W, strain kgd1, hits give low values 1.01 | locus YIR030C, strain dcg1, hits give low values 1.01 | locus YJL092W, strain hpr5, hits give low values 0.993 | locus YJL095W, strain BCK1 (second series), hits give low values 1.01 | locus YJL095W, strain BCK1, hits give low values 1.02 and 1.03 | locus YJL115W, strain asf1, hits give low values 0.995 | locus YJL129C, strain trk1, hits give low values 0.987 | locus YJL134W, strain LCB3, hits give low values 1.01 | locus YJL154C, strain vps35, hits give low values 1.01 | locus YJL164C, strain tpk1, hits give low values 1.01 | locus YJL166W, strain qcr8, hits give low values 0.976 | locus YJL168C, strain set2, hits give low values 1.01 | locus YJL187C, strain SWE1 (second series), hits give low values 1.02 | locus YJL187C, strain SWE1, hits give low values 1.01 | locus YJR043C, strain POL32, hits give low values 1.02 | locus YJR066W, strain TOR1, hits give low values 0.985 | [6] 1.02 | locus YKL009W, strain mrt4, hits give low values 1.04 | locus YKL068W, hits give low values 1.02 | locus YKL085W, strain MDH1 (second series), hits give low values 1.01 | locus YKL085W, strain MDH1, hits give low values 1.01 | locus YKL160W, strain elf1, hits give low values 0.987 | locus YKL190W, strain CNB1, hits give low values 1.02 | locus YKR001C, strain vps1, hits give low values 1.02 | locus YKR026C, strain gcn3, hits give low values 0.985 | locus YKR091W, strain srl3, hits give low values 0.996 | locus YLL001W, strain dnm1, hits give low values 0.97 | locus YLL026W, hits give low values 0.989 | locus YLL041C, strain sdh2, hits give low values 1.01 | locus YLR027C, strain aat2, hits give low values 0.989 | locus YLR039C, strain RIC1, hits give low values 1.06 | locus YLR058C, strain SHM2, hits give low values 1.01 | locus YLR102C, strain apc9, hits give low values 1 | locus YLR113W, strain HOG1, hits give low values 0.981 | locus YLR221C, strain rsa3, hits give low values 1 | locus YLR258W, strain gsy2, hits give low values 1 | locus YLR262C, strain YPT6 (second series), hits give low values 0.994 | locus YLR262C, strain YPT6, hits give low values 1.05 | locus YLR268W, strain sec22, hits give low values 1.01 | locus YLR320W, strain mms22, hits give low values 0.999 | locus YLR330W, strain CHS5, hits give low values 1.01 | locus YLR342W, strain FKS1 (second series), hits give low values 1.05 | locus YLR342W, strain FKS1, hits give low values 1 | locus YLR357W, strain rsc2, hits give low values 0.981 | locus YLR370C, strain arc18, hits give low values 1 | locus YLR371W, strain rom2, hits give low values 1.01 | locus YLR384C, strain iki3, hits give low values 0.996 | locus YLR418C, strain cdc73, hits give low values 1.06 | locus YML016C, strain PPZ1, hits give low values 0.999 | locus YML032C, strain rad52, hits give low values 1.01 | locus YML120C, strain ndi1, hits give low values 1 | locus YML124C, strain tub3, hits give low values 1.01 | locus YMR058W, strain fet3, hits give low values 0.991 | locus YMR078C, strain ctf18, hits give low values 1.02 | locus YMR125W, strain sto1, hits give low values 0.993 | locus YMR129W, hits give low values 0.993 | locus YMR205C, strain PFK2, hits give low values 1 | locus YMR223W, strain ubp8, hits give low values 1.07 | locus YMR231W, strain pep5, hits give low values 0.994 | locus YMR307W, strain GAS1, hits give low values 1.03 | locus YNL067W, strain RPL9B, hits give low values 1.02 | locus YNL071W, strain lat1, hits give low values 0.999 | [7] 1.01 | [8] 1.01 | locus YNL183C, strain NPR1, hits give low values 0.969 | [9] 1 | locus YNL209W, strain ssb2, hits give low values 1 | [10] 0.983 | locus YNL233W, strain BNI4, hits give low values 1.01 | locus YNL248C, strain rpa49, hits give low values 0.988 | locus YNL250W, strain rad50, hits give low values 1.05 | locus YNL271C, strain bni1, hits give low values 1.02 | locus YNL298W, strain CLA4, hits give low values 1.02 | locus YNL307C, strain MCK1, hits give low values 1.03 | locus YNL322C, strain KRE1 (second series), hits give low values 1.01 | [11] 1.01 | locus YNR049C, strain mso1, hits give low values 1.01 | locus YNR052C, strain pop2, hits give low values 1.01 | locus YOL012C, strain htz1 1.09 | locus YOL147C, strain pex11, hits give low values 1.02 | locus YOR001W, strain rrp6, hits give low values 0.987 | locus YOR061W, strain CKA2, hits give low values 1.01 | locus YOR069W, strain VPS5, hits give low values 1.01 | locus YOR070C, strain gyp1, hits give low values 1 | locus YOR080W, strain dia2, hits give low values 1.01 | [12] 1 | locus YOR083W, strain WHI5, hits give low values 0.977 | locus YOR106W, strain vam3, hits give low values 0.994 | locus YOR136W, strain idh2, hits give low values 1.01 | locus YOR144C, strain elg1, hits give low values 1.01 | locus YOR184W, strain ser1, hits give low values 1.02 | locus YOR231W, strain MKK1, hits give low values 0.947 | locus YOR265W, strain rbl2, hits give low values 1 | locus YOR270C, strain vph1, hits give low values 1.02 | locus YOR290C, strain snf2, hits give low values 0.989 | locus YOR316C, strain cot1, hits give low values 1.01 | locus YPL051W, strain arl3, hits give low values 0.999 | [13] 1.02 | locus YPL078C, strain atp4, hits give low values 0.981 | locus YPL106C, strain sse1, hits give low values 1.01 | locus YPL240C, strain hsp82, hits give low values 1 | [14] 1 | locus YPL256C, strain CLN2, hits give low values 1.03 | locus YPR119W, strain clb2, hits give low values 1.01 | locus YPR141C, strain kar3, hits give low values 1.01 | locus YPR163C, strain tif3, hits give low values 1.02 | locus YPR167C, strain met16, hits give low values 1.01 | strain wtn01, hits give low values 1
